These results are taken from publication PMC12136788.

The labels stand for the following.
B1: chr17:15565482:15566353:-|three_prime_utr|ENSG00000241322|control|control|control (ssRNA)
RNA: GGGAGUUCUACAGUCCGACGAUCCACCCAAAGAAAAAGUCUUGGAAAAUCCCUAUGUCACCUGACCAAUUCCUCCUGACUGUUAGCGCCCUGCAGCACGCCCGUAAUUCCGGGGAAUUUGCCUAUCCCUGUAGGCCCCAAACACAACAGAGGAUUGAGCAUCA
B2: chr16:58599380:58599482:-|5pUTR|ENSG00000125107|unk|FALSE|unique (ssRNA)
RNA: GGGAGUUCUACAGUCCGACGAUCCAGAACAGAGUAAGACCCCUGGUAAAGAAGAACUGAAGAUAUUAUACAGAUACCAGAUAUAGCCUAAUUACAAAGAAAGCAUUAACCUGCCUCUGAGGUGACUAAAGGGGAAUAAUGGUGCAACAGAGGAUUGAGCAUCA
B3: chr12:108645191:108645284:-|3pUTR|ENSG00000110880|msi1_unk|total|mutant (ssRNA)
RNA: GGGAGUUCUACAGUCCGACGAUCUCUUUUUUUUUUUUUUUUUUUAAGCCAUGACAUCCCAGAAGAGGACAGUGAAUUACUCCCCGGUCGGCUCUUACCGAGUGGCCACCGUGUUCUGUCAAAACACUUGCUUCCAUUUUCAGACAACAGAGGAUUGAGCAUCA
B4: chr8:23842113:23842214:-|3pUTR|ENSG00000159167|msi1|total|mutant (ssRNA)
RNA: GGGAGUUCUACAGUCCGACGAUCACUUCCGACAUUUUUGUGCCAUUAUAUUUGCAUUAUGUAUUUAUAAUUUAAAUGAUAUUCCGGUUUUUGGCUGAGUACUGGAAUAAACAGUGAGCAUAUCUGGUAUAUGUCAUUAUUUAUCAACAGAGGAUUGAGCAUCA
B5: chr1:202941098:202941199:-|3pUTR|ENSG00000159346|msi1_unk|total|mutant (ssRNA)
RNA: GGGAGUUCUACAGUCCGACGAUCCCUCCCUUACCCCCAUCCUUAACUUUGUAUCCUGGCUUAUAACAGGCCAUCCAUUUUUGCCGCACACUUUUCAAAAACAAUUAUAUACCCUGGUCCCAUCUUUCCCGGGCCUGGAUCUGCCAACAGAGGAUUGAGCAUCA
B6: chr9:74692981:74693082:+|3pUTR|ENSG00000198963|unk|total|mutant (ssRNA)
RNA: GGGAGUUCUACAGUCCGACGAUCUUUUAUAUUACUUCCGAAUGUAACCGGUUUUUGUCCUUAUUUUAUGUCCUGUAAAUUAUCCGUUCAAUACUGUCCGCAUUCCCGGAUAAUGCACACAUGAUUUCUGAAUGUUUUCUGUAACAACAGAGGAUUGAGCAUCA
B7: chr6:149889094:149889339:-|three_prime_utr|ENSG00000164520|control|control|control (ssRNA)
RNA: GGGAGUUCUACAGUCCGACGAUCGGCAGCUCCCUUUAAAGGUCAAAAGCCUUCCCUGUGUGGGUGUCAGUGUGUGUGUGCGAUAGAAAAUUUGAUUGACUUCUCCGUGGGCUUCCUGUCUGGAGAGUCAGUGAUGGCUAUAAGCAACAGAGGAUUGAGCAUCA
B8: ENSG00000198589:be:win_1801|CDS|ENSG00000198589|bound_else_gene|NA|bound_elsewhere_windowed (ssRNA)
RNA: GGGAGUUCUACAGUCCGACGAUCACAGUCAACAUAUAUAACACCAUUCGGAGAGUUGGAACAGUGCUUCUCAUCAUGCACACGCUGAAGUACUACUACUGGGCAGUGAAUCCUCAGGAUCGAAGUGGUAUCACCCCAAAAGGACAACAGAGGAUUGAGCAUCA
B9: chr21:18281039:18281221:-|CDS|ENSG00000154646|control|control|control (ssRNA)
RNA: GGGAGUUCUACAGUCCGACGAUCACCUCUCCUCAAACAGUCCCUCGAUUAAUAGAUGAAAUUGUCAUAAACCCUCAUUACAAUAGGCGAAGAAAGGACAACGACAUUGCCAUGAUGCAUCUGGAAUUUAAAGUGAAUUACACACAACAGAGGAUUGAGCAUCA
B10: chr20:53567570:53567671:-|3pUTR|ENSG00000171940|unk|FALSE|unique (ssRNA)
RNA: GGGAGUUCUACAGUCCGACGAUCUCACAAGCUGAGCCAUAUGUACAUAAUCUAGAUUUUGUUUUCAUAGUUUUGCACUUUUAUAGCCUAUUUUUGAAGAUUAACACAUUUGCAAGAUGAUUGACUCAAUCUUUGCCUAAUCCACAACAGAGGAUUGAGCAUCA
B11: chr11:74334375:74334476:-|3pUTR|ENSG00000165434|msi1|FALSE|unique (ssRNA)
RNA: GGGAGUUCUACAGUCCGACGAUCUUUUUGUUUUAUUUUUAAAAUGUGUAAAACAUCUUUUGUUUUAUAUGCUUUUAAGAAUGUAGAUUGUAAUUUAGGAAAUGGCAUAUAUUCUGCAAAGUGGUAUAAUGUUGUAUAUAUGAACAACAGAGGAUUGAGCAUCA
B12: chr14:103503186:103503248:+|CDS_3pUTR|ENSG00000075413|msi1_unk|FALSE|overlapping (ssRNA)
RNA: GGGAGUUCUACAGUCCGACGAUCUGCUUCCAAAAUUGCCAAUGAGCUAAAGCUGUAACCCAGUGAUUAUGAUGUAAAUUAAGUAGCAAUUAAAGUGUUUUCCUGAACACUGAUGGAAAUGUAUAGAAUAAUAUUUAGGCAAUACAACAGAGGAUUGAGCAUCA
B13: chr12:98549714:98549829:+|3pUTR|ENSG00000120802|unk|FALSE|unique (ssRNA)
RNA: GGGAGUUCUACAGUCCGACGAUCGAAGAUGUAUAUUUAGACCAGCACACAAUUUUGAUUUCAAUUAGCCUUAUUCUAAUAUUUAGCUUUUAGAUCUUUCAUACACAUUUUCACGUACUUUGCAAUUGAGACCAGAAAGACUUGCAACAGAGGAUUGAGCAUCA
B14: ENSG00000136451:be:win_1001|CDS|ENSG00000136451|bound_else_gene|NA|bound_elsewhere_windowed (ssRNA)
RNA: GGGAGUUCUACAGUCCGACGAUCACCAAAAGCAGCAGCAGCAGCAGCAGCAGCAGCAGCAGCAGCAGCAACAACAACAACAACAACAUGUGACAAGCUGGCCAGGGAAGCAAGUAGAAACACUGAGACUGUGGGAAGAAGCUGCAACAGAGGAUUGAGCAUCA
B15: chr2:206311781:206311882:+|3pUTR|ENSG00000204186|unk|FALSE|unique (ssRNA)
RNA: GGGAGUUCUACAGUCCGACGAUCUAGUGUUUAGAGUCCUUUCAUUUUAAGAUUCAGAAACAGCCUUUGUCCAACAUUUUCUGUAGAAGAACUUCAUCUUAAUUUAUGUCACAAAAUAAUUUAGCACCGUAUAUAGAAUUUUGUCAACAGAGGAUUGAGCAUCA
B16: chr5:52955293:52955406:+|3pUTR|ENSG00000213949|unk|FALSE|unique (ssRNA)
RNA: GGGAGUUCUACAGUCCGACGAUCUACCAACCAGUGUGAGCUGACUUCAGCACACCACUGAGACAGAUUACACGAUAGACAGAUAGAUAGAUAGAUAGAUAGAUAGAUAGAUAGAUAGAUAGAUAGAUAUUGAUAGAGAACAUGCAACAGAGGAUUGAGCAUCA
B17: chr2:206311781:206311882:+|3pUTR|ENSG00000204186|unk|total|mutant (ssRNA)
RNA: B15 RNA with U24C, A25C, U31C, A32C, U83C, A84C, U121C, A122C, U133C, A134C
B18: chr12:76029359:76029534:-|3pUTR|ENSG00000139289|msi1|FALSE|unique (ssRNA)
RNA: GGGAGUUCUACAGUCCGACGAUCAGAAGUUUAAAAAGCUAAAAGUUAAAAAUGGUGUAAUUAUGAAAAUCUAACACUCAAGAUAGUUUCUAAAAGGAAAUCAGUAGUUAAGGAUACCUGAUUUCAAAAUAUUUAAAGCAUAACCAACAGAGGAUUGAGCAUCA
B19: chr16:57253408:57253449:+|3pUTR|ENSG00000102931|msi1_unk|FALSE|overlapping (ssRNA)
RNA: GGGAGUUCUACAGUCCGACGAUCUGUGUGGUAGAUUACUUAUCAGAAAACAUAUAUGUCAUCUCUAGAACGAAGAAAAAGCAUAGUAGUUCAAUUCCCAGUGUGUCCCUUUGAUUUUUUUUUUUUAAUAGUAAAAAUAAGAAUCAACAGAGGAUUGAGCAUCA
B20: ENSG00000198589:be:win_6551|CDS|ENSG00000198589|bound_else_gene|NA|bound_elsewhere_windowed (ssRNA)
RNA: GGGAGUUCUACAGUCCGACGAUCGACGUAUUUCAUUAGCUAGUCCACGUCAGCUUUUUAAGGCUUCUAAUAUGACCCAGCGAUGGCAACACAGAGAGAUAUCUAAUUUUGAGUACUUGAUGUUUCUCAACACGAUAGCAGGACCAACAGAGGAUUGAGCAUCA
B21: chr5:52955293:52955406:+|3pUTR|ENSG00000213949|unk|total|mutant (ssRNA)
RNA: GGGAGUUCUACAGUCCGACGAUCUACCAACCAGUGUGAGCUGACUUCAGCACACCACUGAGACAGAUUACACGACCGACAGACCGACCGACCGACCGACCGACCGACCGACCGACCGACCGACCGAUAUUGACCGAGAACAUGCAACAGAGGAUUGAGCAUCA

Numbering of substitutions follows the chain as printed. In all, about 5,800 sequences were measured (“enrichment r”: median about 0.68, highest 2% from about 11 on). The sample as a whole holds a higher share of the highest values than the screen did.

This assay addresses T1, UNK ZnF1-6 (called full-length) (human, UniProt Q9C0B0 30-357).
T1 sequence: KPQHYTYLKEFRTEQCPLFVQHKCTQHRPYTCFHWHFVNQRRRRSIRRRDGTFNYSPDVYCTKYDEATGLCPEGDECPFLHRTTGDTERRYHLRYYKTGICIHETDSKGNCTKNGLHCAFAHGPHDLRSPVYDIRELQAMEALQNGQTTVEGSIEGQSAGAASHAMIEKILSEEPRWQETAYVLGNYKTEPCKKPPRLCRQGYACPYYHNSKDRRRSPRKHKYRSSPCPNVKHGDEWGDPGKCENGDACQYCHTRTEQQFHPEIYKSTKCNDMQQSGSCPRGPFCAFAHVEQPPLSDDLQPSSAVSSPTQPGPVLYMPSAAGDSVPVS
Nature of the assay: nsRBNS (natural sequence RNA bind-n-seq); RBNS binding buffer (assumed for nsRBNS): 25 mM Tris pH 7.5, 150 mM KCl, 3 mM MgCl2, 0.01% Triton X-100, 500 ug/ml BSA, 20 U/ml SUPERase-In, 4 C; UNK is unkempt and MSI1 is Musashi-1; names of the RNAs are library labels; protein concentration not given here; high values mean tight binding.
B1 returned a binding signal of 0.988 enrichment R.
The value for B2 was 0.956 enrichment R; that for B3 was 4.25 enrichment R; that for B4 was 0.575 enrichment R.
B5 came in with a binding signal of 2.09 enrichment R.
The molecule B6 returned a binding signal of 0.468 enrichment R.
The value for B7 was 0.908 enrichment R.
Turning to B8, the binding signal came to 0.542 enrichment R.
The value for B9 was 0.684 enrichment R.
The value for B10 was 3.86 enrichment R; that for B11 was 3.22 enrichment R; that for B12 was 11.1 enrichment R.
The value for B13 was 32.9 enrichment R; that for B14 was 0.905 enrichment R.
B15 had a binding signal of 11.6 enrichment R.
Take B16: the binding signal turned out to be 24.7 enrichment R.
In turn, B17 returned a binding signal of 0.453 enrichment R.
The value for B18 was 1.92 enrichment R; that for B19 was 1.9 enrichment R; that for B20 was 0.548 enrichment R.
The value for B21 was 0.427 enrichment R.
